Source: PubChem BioAssay (NCI)
“And” between values parts separate entries of the source, which are not always exact repeats. Equal values may be shown once. Compounds without any hit were thinned out: in the full panel of roughly 79,000, 15% have a hit. The source holds several records for some structures; these can differ, active in one and inactive in another. The source made the active and inactive calls. No stated cut-off is given here; in the data, active means growth inhibition above about 70%; inactive means the rest.

Key:
[1] = NCI Yeast Anticancer Drug Screen. Data for the rad50 strain (AID 155);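 further: 0% = growth of vehicle-only cultures of the same strain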; settings: S. cerevisiae rad50 strain growth inhibition, stronger effect = higher value
How it was run: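 Relative growth inhibition (compound vs vehicle) was measured in yeast with a defined repair-gene alteration.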

[2] = NCI Yeast Anticancer Drug Screen. Data for the mec2-1 strain (AID 157); settings: S. cerevisiae mec2-1 strain, stronger effect = higher value
How it was run: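 Cells of the genetically defined mec2-1 yeast strain are incubated with test compound. Inhibition of growth is calculated against vehicle-treated controls.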

[3] = NCI Yeast Anticancer Drug Screen. Data for the sgs1 mgt1 strain (AID 161);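 further: 0% = growth of cultures given vehicle only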; settings: S. cerevisiae sgs1 mgt1 strain, stronger effect = higher value
How it was run: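 Inhibition of yeast growth, normalised to vehicle-treated controls, is reported for a strain bearing genetic alterations in DNA damage repair.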

[4] = NCI Yeast Anticancer Drug Screen. Data for the cln2 rad14 strain (AID 165);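 further: 0% = growth equal to vehicle treated cultures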; settings: S. cerevisiae cln2 rad14 strain, stronger effect = higher value
How it was run: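 The screen exposed genetically defined yeast (cln2 rad14) to test compounds and scored growth inhibition relative to vehicle-treated controls.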

[5] = NCI Yeast Anticancer Drug Screen. Data for the bub3 strain (AID 167); settings: S. cerevisiae bub3 mutant strain, stronger effect = higher value
How it was run: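 Screening used yeast with an engineered genetic alteration affecting cell cycle control. Compound-exposed cultures were compared with vehicle cultures, and reduced growth was taken as inhibition.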

[6] = NCI Yeast Anticancer Drug Screen. Data for the mlh1 rad18 strain (AID 175); settings: S. cerevisiae mlh1 rad18 strain growth inhibition, stronger effect = higher value
How it was run: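 Compound-treated yeast growth, normalised to vehicle controls. Strain bears defined DNA repair mutations.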

[7] = at 5.0 µM (retest, dose inferred, filed as 0.5)
[8] = at 50.0 µM (retest, dose inferred, filed as 5.0)

Row | Compound | growth inhibition [1, 7] | growth inhibition [1, 8] | growth inhibition ([1]; at 50.0 µM) | growth inhibition [2, 7] | growth inhibition [2, 8] | growth inhibition ([2]; at 50.0 µM) | growth inhibition [3, 7] | growth inhibition [3, 8] | growth inhibition ([3]; at 50.0 µM) | growth inhibition [4, 7] | growth inhibition [4, 8] | growth inhibition ([4]; at 50.0 µM) | growth inhibition [5, 7] | growth inhibition [5, 8] | growth inhibition ([5]; at 50.0 µM) | growth inhibition [6, 7] | growth inhibition [6, 8] | growth inhibition ([6]; at 50.0 µM)
1 | CC(=O)O[C@H]1C[C@@H]2OC3C=C(C)CCC3(C)[C@@]1(C)[C@@]21CO1 (stereo partly specified) | 99% (active) | 99% (active) | 92.5% (active) and 18.9% (inactive) | 100% (active) | 100% (active) | 94.3% (active) and 1.7% (inactive) | 99% (active) | 99% (active) | 94% (active) and 32.1% (inactive) | 99% (active) | 99% (active) | 92.2% (active) and 6.4% (inactive) | 99% (active) | 99% (active) | 92.7% (active) and 2.9% (inactive) | 99% (active) | 99% (active) | 92.8% (active) and 17.9% (inactive)
2 | CC/C(=C\c1ccc(Cl)cc1)[N+](=O)[O-] | 34% (inactive) | 99% (active) | 13.1% (inactive) | 12% (inactive) | 99% (active) | -3.1% (inactive) | 14% (inactive) | 99% (active) | 53.1% (inactive) | 7% (inactive) | 99% (active) | -5.45% (inactive) | 25% (inactive) | 99% (active) | 4.95% (inactive) | 13% (inactive) | 99% (active) | 8.15% (inactive)
3 | CNC1=C(C)C(=O)C2=C(C1=O)C(COC(N)=O)C1(O)C3C(CN21)N3C (stereo unspecified) | 13% (inactive) | 83% (active) | 72% (active) | 20% (inactive) | 90% (active) | 74.9% (active) | 19% (inactive) | 78% (active) | 69.8% (inactive) | 9% (inactive) | 84% (active) | 61.4% (inactive) | 3% (inactive) | 59% (inactive) | 52.2% (inactive) | 47% (inactive) | 95% (active) | 83% (active)
4 | CCC(C)(C)c1ccc(OP(=S)(S)Oc2ccc(C(C)(C)CC)cc2)cc1 | -1% (inactive) | 92% (active) | 88.5% (active) | 3% (inactive) | 96% (active) | 68.7% (inactive) | -7% (inactive) | 95% (active) | 94.9% (active) | 4% (inactive) | 90% (active) | 90.7% (active) | -1% (inactive) | 94% (active) | 31.5% (inactive) | -4% (inactive) | 95% (active) | 90.5% (active)
5 | O=C1NC(=O)C(C(c2ccnc3ccccc23)C2C(=O)NC(=O)NC2=O)C(=O)N1 | -6% (inactive) | -6% (inactive) | 30.1% (inactive) | 0% (inactive) | -6% (inactive) | 34% (inactive) | -5% (inactive) | -4% (inactive) | 55.9% (inactive) | 3% (inactive) | -7% (inactive) | 62.6% (inactive) | -6% (inactive) | 5% (inactive) | 42.6% (inactive) | 0% (inactive) | -5% (inactive) | 35.8% (inactive)
6 | O=C(O)C1C2c3ccccc3C(c3ccccc32)C1Br (stereo unspecified) | -13% (inactive) | 3% (inactive) | 2.7% (inactive) | 0% (inactive) | 9% (inactive) | 3.8% (inactive) | -7% (inactive) | 8% (inactive) | -1.2% (inactive) | 3% (inactive) | -1% (inactive) | 34.2% (inactive) | -20% (inactive) | -29% (inactive) | -8.2% (inactive) | -11% (inactive) | -8% (inactive) | 14.1% (inactive)
7 | CNC(=O)Oc1ccccc1/C=N\Sc1ccc(Cl)cc1 | -2% (inactive) | 21% (inactive) | 97.2% (active) | 1% (inactive) | 21% (inactive) | 99% (active) | 3% (inactive) | 43% (inactive) | 98.9% (active) | -4% (inactive) | 10% (inactive) | 82.8% (active) | -4% (inactive) | 6% (inactive) | 98.6% (active) | -2% (inactive) | 35% (inactive) | 99.2% (active)
